The structures appear in SMILES notation. Active and inactive are the calls of the source. Where a call stands in place of a potency, no number is given. The call rests on the fitted dose curve; in most records, active means well fitted inhibition curve with a large enough effect; inconclusive means small, poorly fitted or top-dose-only effect; inactive means no such curve, though single readings can be large or run the other way.

This test can be described thus: qHTS assay for measurement of the activity of small molecule inhibitors on Zika virus induced Caspase-3 activity in human astrocytoma cells (AID 1224859). As to conditions: SNB-19 ZIKV-induced caspase-3/7, luminescence, 6 h; series mostly up to 45.7 µM. An excerpt:
National Center for Advancing Translational Sciences [NCATS]
Johns Hopkins University School of Medicine
Increase in the Caspase-3 activity indicates an activation of apoptosis cell death pathway caused by Zika virus infection in certain types of neuronal cells including human neural progenitor cells (hNPCs), astrocytes, and astrocytoma cell line (SNB-19). This cell-based caspase-3 activity assay measures the increased caspase-3 activity in the astrocytoma cell line (SNB-19) after a 6-hour Zika virus infection with a luminescence readout. A decrease in the luminescence signal in this assay by small molecule treatment indicates an inhibitory effect of that small molecule on the Zika virus induced caspase-3 activity that may correlate with its effect on reduction of Zika virus caused cell death.
The medium for SNB-19 cells is composed of RPMI 1640 (ATCC, Cat.# 30-2001), 10% fetal bovine serum (FBS) (GE healthcare Life Sciences, Cat.# SH30071.03), and 1% Pen/Strep (Gibco, Cat.# 15140-122). A Caspase-Glo 3/7 assay kit (catalog number G8092; Promega, Madison, WI) was used to detect caspase-3 activity induced by Zika virus infection in human cells. The reagent mixture was reconstituted as described in the protocol from the manufacturer. Polystyrene tissue culture treated and PDL coated white plates were obtained from Greiner Bio-One (Monroe, NC). Cells were seeded in 384- or 1536-well assay plates and cultured at 37 C with 5% CO2 for 16 to 20 hours. The typical cell seeding density in the 1536-well plate assay is 250 cells/well in 3ul medium for SNB-19 cells in tissue culture treated plates. Compounds were added to cells and incubated for one hour before addition of ZIKV solution to cells (2 FFU/cell). After incubation at 37 C with 5% CO2 for 6 hours, the reagent mixture of Caspase-Glo 3/7 assay kit was added to each well, followed by incubation at room temperature for 30 minutes. The luminescence intensity of the assay plates was measured using a ViewLux plate reader (PerkinElmer). Data were normalized by using the cell-containing wells without ZIKV as a negative control (0% induction of caspase 3/7 activity) and wells containing ZIKV infected cells (Caspase-3 activity induced) as a positive control (100% induction of caspase 3 activity). The percentage inhibitions of the increased Caspase-3 activity by small molecule inhibitors were then calculated.
(In general: qHTS replaces the single test concentration by a dilution series.)
For the compound `CC(C)(C)OC(=O)N[C@H]1CCCCCC=C[C@@H]2C[C@@]2(C(=O)NS(=O)(=O)C2CC2)NC(=O)[C@@H]2C[C@@H](OC(=O)N3Cc4cccc(F)c4C3)CN2C1=O`, the Potency result is “inactive”.
Take `C=C1C(=O)OC2C=C(C)CCC=C(C)CCC12` (stereo not given): the Potency entry was “inactive”.
Turning to `CC(C)[C@H](CO)Nc1nc(Nc2ccc(C(=O)O)c(Cl)c2)c2ncn(C(C)C)c2n1`, the Potency result is “inactive”.
Turning to `COc1cc(N2CCC(N3CCN(C)CC3)CC2)ccc1Nc1ncnc(Nc2ccccc2S(=O)(=O)C(C)C)n1`, the Potency result was “inactive”.
Take `O=C(NOCC(O)CO)c1cc(Br)c(F)c(F)c1Nc1ccc(I)cc1F` (stereo not given): the Potency entry was “inactive”.
Take `Cc1cccc(Nc2nc(-c3ccncc3)cs2)c1`: the Potency entry is “inactive”.
Regarding `NC(=O)NN=Cc1ccc([N+](=O)[O-])o1`, the Potency entry is “inactive”.
In the case of `CC(C)C(C)C=CC(C)C1CCC2C3=CC=C4CC(O)CCC4(C)C3CCC21C` (stereo not given) it was “inactive”; in that of `CC1=C(/C=C/C(C)=C/C=C/C(C)=C/C(=O)Nc2ccc(O)cc2)C(C)(C)CCC1`, “inactive”.
Turning to `CCCCCCCCCCCC1=C(O)C(=O)C=C(O)C1=O`, the Potency result was “inactive”.
With `CC[C@]1(O)C[C@@H]2CN(CCc3c([nH]c4ccccc34)[C@@](C(=O)OC)(c3cc4c(cc3OC)N(C)[C@H]3[C@@](O)(C(=O)OC)[C@H](OC(C)=O)[C@]5(CC)C=CCN6CC[C@]43[C@@H]65)C2)C1`, the Potency result is “inactive”.
In the case of `c1cc(-c2sc(-c3ccncc3)c(-c3ccncc3)c2-c2ccncc2)ccn1` it was “inactive”; in that of `CO[C@H]1C(=O)[C@]2(C)[C@@H](OC)C[C@H]3OC[C@@]3(OC(C)=O)[C@H]2[C@H](OC(=O)c2ccccc2)[C@]2(O)C[C@H](OC(=O)[C@H](O)[C@@H](NC(=O)OC(C)(C)C)c3ccccc3)C(C)=C1C2(C)C`, “inactive”; in that of `CC(C)(C)NC(=O)Nc1cccc(Nc2ncc(F)c(NC(C)(C)CO)n2)c1`, “inactive”.
For the compound `O=c1cc(-c2cccc3c2Sc2ccccc2S3)oc(N2CCOCC2)c1`, the Potency result was “inactive”.
In the case of `NCCS` it was “inactive”.
In the case of `O=C(NCc1ccncc1)C12C[C@H]3C[C@@H](C1)CC(c1ccc(Cl)cc1)(C3)C2`, the Potency entry is “inactive”.
Regarding `O=C(O)Cc1cccc2ccccc12`, the Potency result is “inactive”.
Take `O=C(O)CCc1nc(-c2ccccc2)c(-c2ccccc2)o1`: the Potency entry was “inactive”.
`C[C@H]1[C@H](NC(=O)C(=NOC(C)(C)C(=O)O)c2csc(N)n2)C(=O)N1S(=O)(=O)O`: the Potency result was “inactive”.
As to `Cc1cccc(C)c1OCC(C)N` (stereo not given), the Potency entry was “inactive”.
For the compound `CCn1c(C(=O)N(C2CC2)C2CC2)cc2c3c(ncn3C)c(Nc3cc(C)n(C)n3)nc21`, the Potency entry was “inactive”.
On to `COc1ccc2cc(-c3nc(-c4ccc(S(C)=O)cc4)[nH]c3-c3ccncc3)ccc2c1` (stereo not given), for which the Potency entry was “inactive”.
In the case of `CC(C)(C)c1cc(C(=O)O)c(NC(=O)Nc2ccc3[nH]ncc3c2)s1` it was “inactive”; in that of `NC[C@@H]1O[C@@H](O[C@H]2[C@@H](O)[C@H](O[C@@H]3[C@@H](O)[C@@H](N)C[C@H](N)[C@H]3O[C@H]3O[C@H](CN)[C@@H](O)[C@@H](O)[C@H]3N)O[C@H]2CO)[C@H](N)[C@@H](O)[C@@H]1O`, “inactive”; in that of `COc1cc(NC(=O)c2ccc(-c3ccc(Cl)cc3)o2)cc(OC)c1`, “inactive”.
As for `Clc1ccc(Cn2c(CN3CCCC3)nc3ccccc32)cc1`, the entry is “inactive”; as for `O=C(CCc1ccc(O)cc1)c1c(O)cc(O)cc1O[C@@H]1O[C@H](CO)[C@H](O)[C@H](O)[C@H]1O`, “inactive”; as for `O=C(Nc1c(Cl)cncc1Cl)c1ccc(OC(F)F)c(OCC2CC2)c1`, “inactive”.
`CCOC1OC(=O)C[C@H]1NC(=O)[C@@H]1CCCN1C(=O)[C@@H](NC(=O)c1ccc(N)c(Cl)c1)C(C)(C)C` (stereo not given in full): the Potency entry is “inactive”.
As to `C[C@]12CC[C@@H]3c4ccc(O)cc4CC[C@H]3[C@H]1C[C@@H](O)[C@H]2O`, the Potency entry was “inactive”.
In the case of `CON=C(C(=O)N[C@@H]1C(=O)N2C(C(=O)OCOC(=O)C(C)(C)C)=C(C=Cc3scnc3C)CS[C@H]12)c1csc(N)n1` it was “inactive”; in that of `Cc1cnc(C(=O)O)c[n+]1[O-]`, “inactive”.
With `Nc1ncnc2ccccc12`, the Potency result was “inactive”.
Consider `CCN(CC)CCOC(=O)c1ccc(N)cc1`, for which the Potency result is “inactive”.
In the case of `NC(CO)(CO)CCc1ccc(Sc2cccc(OCc3ccccc3)c2)cc1Cl`, the Potency result is “inactive”.
As for `COc1ccc(-c2oc3c(CC=C(C)C)c(OC4O[C@H](CO)[C@@H](O)[C@H](O)[C@@H]4O)cc(O)c3c(=O)c2OC2O[C@@H](C)[C@H](O)[C@@H](O)[C@@H]2O)cc1` (stereo not given in full), the entry is “inactive”.
As for `N#C[C@H]1C[C@H]2C[C@@H]2N1C(=O)[C@@H](N)C12CC3CC(CC(O)(C3)C1)C2`, the entry is “inactive”.
On to `NC(=O)c1ccc2nc(-c3ccc(Oc4ccc(Cl)cc4)cc3)[nH]c2c1`, for which the Potency entry was “inactive”.
As for `Cn1c(N2CCCCS2(=O)=O)nc(C(=O)NCc2ccc(F)cc2)c(O)c1=O`, the entry is “inactive”.
